The sample as a whole holds a higher share of hits than the screen did.
FECH block = blocks human mitochondrial ferrochelatase activity. calls only at 10 µM (by protocol). P22830. actives 3.3% (n = 20,000). purified FECH, Ni-mesoporphyrin absorbance 550 nm;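 active means enzyme reaction rate more than 3 SD below the solvent-only control wells on the same plate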;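 further: lower slope than DMSO wells means FECH inhibition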
Target sequence (P22830 whole entry, looked up): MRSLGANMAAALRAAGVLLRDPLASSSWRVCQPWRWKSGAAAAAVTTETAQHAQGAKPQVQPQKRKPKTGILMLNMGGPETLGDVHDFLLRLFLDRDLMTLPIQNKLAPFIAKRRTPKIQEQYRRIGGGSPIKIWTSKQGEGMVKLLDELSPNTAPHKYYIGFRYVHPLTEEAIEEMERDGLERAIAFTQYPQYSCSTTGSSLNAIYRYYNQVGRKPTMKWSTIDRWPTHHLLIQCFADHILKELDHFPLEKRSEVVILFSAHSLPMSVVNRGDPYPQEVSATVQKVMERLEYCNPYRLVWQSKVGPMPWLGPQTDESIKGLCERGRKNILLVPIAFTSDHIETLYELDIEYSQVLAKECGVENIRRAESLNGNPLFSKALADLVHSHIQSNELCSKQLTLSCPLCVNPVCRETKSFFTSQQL
Large screens that a line does not name were inactive.

CCCc1cc(Sc2ccc(NC(=O)Nc3ccc(F)cc3)cc2)n2ncnc2n1	none
O=C(NC1CCCCC1)c1nc[nH]c1C(=O)NCc1ccccc1	FECH block active
O=c1cc(CNc2ccccc2)nc2nc(NCc3ccccc3)[nH]n12	none
CCOc1ccc(-c2nc(CSc3nc(C)c(C)c(=O)[nH]3)c(C)o2)cc1	none
Cc1cccc(NS(=O)(=O)c2ccc(N)c(S(N)(=O)=O)c2)c1	none
CC1(C)CC1(Cn1cnnc1)c1ccccc1 (stereo not given)	none
Cc1ccc(-c2cc(N3CCN(S(=O)(=O)c4c(C)noc4C)CC3)ncn2)cc1	none
O=C(CN1CCCN(Cc2ccccc2Cl)S1(=O)=O)Nc1cccc(Br)c1	none
CCOc1cc2c(cc1OCC)C(CC(=O)OC)N(S(=O)(=O)N(C)C)CC2 (stereo not given)	none
CCOc1ccccc1N(Cc1nc2nc(C)cc(=O)n2[nH]1)C(=O)c1ccc(F)cc1	none
Cc1nc(C(C)C)cc(N(C)Cc2ncccc2C)n1	FECH block active
Cc1oc(-c2ccc(OC(C)C)cc2)nc1Cn1c(=O)c2cnc(-c3cccnc3)nc2n(C)c1=O	none
CCOc1ccc(NC(=O)CN2CCCN(Cc3ccc(OC)cc3)S2(=O)=O)cc1	none
Cc1cccc(C)c1NS(=O)(=O)c1cc(C(=O)N2CCCC2)cs1	none
O=S(=O)(c1ccc(Br)cc1)N1CCN(c2cc(-c3cccc(F)c3)ncn2)CC1	none
Cc1ncc(CN2CCCC(CCNC(=O)c3cncs3)C2)[nH]1 (stereo not given)	none
Cc1cccc(CN2CCCN(CC(=O)Nc3ccc(C)c(F)c3)S2(=O)=O)c1	none
CN(Cc1cnn(C)c1)C(=O)c1cn(C(c2ccccc2)c2ccccc2)nn1	none
COc1ccc(C(=O)N(Cc2nc3nc(C)cc(C)n3n2)c2cccc(C)c2)cc1OC	none
CN(C)c1ccc(CNS(=O)(=O)c2cc(C(=O)N3CCCC3)cs2)cc1	none
Cc1cc(NC(=O)CCc2ccccc2)n(-c2ncnc3c2cnn3-c2cccc(Cl)c2)n1	none
O=C(c1cn[nH]n1)N(Cc1cccnc1)Cc1ccsc1	none
COc1ccc(CCCNC(=O)c2ccc(-c3cncnc3)nc2)cc1	none
c1cncc(CN(Cc2ccc3c(c2)OCO3)Cc2cccc3nsnc23)c1	none
CCN1CCN(Cc2cc(=O)n3[nH]c(-c4ccc(C(C)(C)C)cc4)nc3n2)CC1	none
CC(C)c1ccc2c(c1)-c1ccccc1S(=O)(=O)N2CC(=O)NC(C)c1ccccc1 (stereo not given)	FECH block active
COc1cccc(-c2noc(CCCC(=O)NC3CCNC3)n2)c1 (stereo not given)	none
COc1ccccc1NCc1cc(=O)n2[nH]c(-c3ccc(C(C)(C)C)cc3)nc2n1	none
CCCCN(C)c1nc(Nc2ccc(F)cc2)c2cnn(-c3ccccc3)c2n1	none
CCOc1ccc(NC(=O)CN2CCN(Cc3ccc(F)cc3)S2(=O)=O)cc1	none
COc1ccc(NC(=O)CN2CCN(Cc3ccc(F)cc3Cl)S2(=O)=O)cc1Cl	FECH block active
Cc1ccc(C(=O)Nc2nc3n(n2)C(c2ccccc2Cl)C=C(c2ccccc2)N3)cc1 (stereo not given)	none
O=C(CN1c2ccc(F)cc2-c2ccccc2S1(=O)=O)NC(c1ccccc1)c1ccccc1	none
CN(CCNC(=O)C1CCN(c2ncnc3c2nc2n3CCCCC2)CC1)Cc1ccccc1	FECH block active
Cc1cc(C)cc(Oc2cc(SCC(=O)Nc3ccccc3C)ncn2)c1	FECH block active
Cc1ccc(NC(=O)C2CCN(S(=O)(=O)c3cc4c(cc3C)NC(=O)CO4)CC2)nc1	FECH block active
O=S(=O)(Cc1ccccc1)N1CCC(n2c(C(F)(F)F)nc3cccnc32)CC1	none
COc1ccccc1CNC(=O)CN(C)Cc1c(C)nn(C)c1C	none
CCOc1ccc(N(Cc2nc3nc(C)cc(C)n3n2)C(=O)c2cccc(Cl)c2)cc1	none
Cn1cnc(S(=O)(=O)Nc2ccc(S(N)(=O)=O)cc2)c1	none
CCCC(=O)Nc1nc2n(n1)C(c1ccc(F)cc1)C=C(c1ccc(C)cc1)N2 (stereo not given)	none
O=c1cc(CNc2ccccc2)nc2nc(NCc3ccc(Cl)cc3)[nH]n12	none
CCOc1ccccc1-c1nc(CSc2nc(-c3ccc(Cl)cc3)cc(=O)[nH]2)c(C)o1	none
Cc1ccc(CN2CCCN(CC(=O)Nc3ccc(C)cc3Cl)S2(=O)=O)cc1	none
CCCCCN(c1nc2nc(C)cc(C)n2n1)S(=O)(=O)c1ccc(Cl)cc1	none
CC1CCN(CCNC(=O)C2CCN(c3ccc(-c4cccs4)nn3)CC2)CC1	none
CCOc1ccccc1-c1nc(Cn2c(=O)c3cnc(-c4ccc(C)cc4)nc3n(C)c2=O)c(C)o1	none
COc1ccc(Cl)cc1NCc1cc(=O)n2[nH]c(NCc3ccc(F)cc3)nc2n1	none
CC(C)n1cnc2nc(CSc3ccccc3NC(=O)COc3ccccc3F)cc(=O)n21	FECH block active
CN1CCCC(CCNC(=O)CCN2CCCCO2)C1 (stereo not given)	none
Cc1cccc(CN2CCCN(CC(=O)Nc3ccccc3F)S2(=O)=O)c1	FECH block active
Cc1cccc(-c2cc(N3CCN(S(=O)(=O)c4c(C)noc4C)CC3)ncn2)c1	none
O=C(NCc1ccccc1)C1CCN(c2ncnc3c2nc2n3CCCCC2)CC1	none
Cc1ccc(Cl)cc1NCc1cc(=O)n2[nH]c(-c3ccc(C(C)(C)C)cc3)nc2n1	FECH block active
CCOc1ccccc1NC(=O)Nc1ccc(Sc2c(CC)c(C)nc3ncnn23)cc1	none
CCc1c(C)nc2ncnn2c1Sc1ccc(NC(=O)NCc2ccc(C)cc2)cc1	FECH block active
CCn1c(=O)n(Cc2cccc(Cl)c2)c(=O)c2cnc(-c3ccc(OC)cc3)nc21	FECH block active
COc1cccc(NCc2cc(=O)n3[nH]c(NCc4ccccc4)nc3n2)c1	none
CCc1ccc(C2=C(C)C(=O)N(CC(=O)Nc3ccc(C)c(F)c3)S2(=O)=O)cc1	none
Cc1ccc(NC(=O)CN2CCN(Cc3ccc(F)cc3Cl)S2(=O)=O)c(Cl)c1	none
CCOc1ccccc1NCc1cc(=O)n2[nH]c(-c3ccc(C(C)(C)C)cc3)nc2n1	none
CCOCC(=O)Nc1cc(C)nn1-c1ncnc2c1cnn2-c1ccc(F)cc1	none
CCc1nc(OCC(=O)NCc2ccccc2OC)c2c(C)c(C)oc2n1	none
COc1cccc(-c2cc(N3CCN(S(=O)(=O)c4ccc(Br)cc4)CC3)ncn2)c1	none
CCOCCCNC(=O)C1CCN(c2ccc(-c3ccccc3)nn2)CC1	none
Cc1ccc(C)c(NS(=O)(=O)c2cc(N3C(=O)CCS3(=O)=O)ccc2C)c1	none
Cc1ccc(S(=O)(=O)N(Cc2ccccc2C)c2nc3nc(C)c(Cl)c(C)n3n2)cc1	none
CCCc1cc(=O)n2[nH]c(CNc3ccc(C)c(C)c3)nc2n1	FECH block active
COc1ccc(C(=O)N2C[C@@H](O)[C@H](NCCc3c[nH]c4ccccc34)C2)cc1	none
COc1cccc(CNC(=O)CSc2cc(Oc3cc(C)cc(C)c3)ncn2)c1OC	FECH block active
CCN(CC)c1ncc(NS(=O)(=O)c2ccc(OC)cc2)cc1C(=O)O	none
CC(C)(C)c1ccc(-c2nc3nc(CNc4ccccc4)cc(=O)n3[nH]2)cc1	FECH block active
CCC(=O)Nc1ccccc1-c1nnc(SCC(=O)Nc2ccc(C(C)=O)cc2)[nH]c1=O	none
CCOc1ccc(NCc2cc(=O)n3[nH]c(NCc4ccccc4)nc3n2)cc1	none
CCC(=O)Nc1ccccc1Sc1c(C)c(C)nc2nc(-c3ccccc3)nn12	FECH block active
O=C(NC1CCOCC1)C1CCCN(C2CCN(Cc3ccccc3)CC2)C1 (stereo not given)	none
Cc1cc(C)n(CCC(=O)N(C)Cc2noc(CC(C)C)n2)c(=O)n1	none
Cc1cccc(CN2CC=C(C(=O)Nc3cccc(F)c3)CC2)c1	none
CCCCN(CC)c1ncc(NS(=O)(=O)c2ccc3c(c2)CCCC3)cc1C(=O)O	none
CCc1ccc2c(c1)-c1ccccc1S(=O)(=O)N2CC(=O)Nc1cc(C)ccc1C	FECH block active

Bioassay records (PubChem BioAssay)
